High-throughput results deposited in PubChem by National Center for Advancing Translational Sciences (NCATS).
Rows were chosen to be rich in hits. Some 5.7% of all compounds tested hit in one or more screens of this group.
NPSR antag: qHTS Assay for Antagonists of the Neuropeptide S Receptor: cAMP Signal Transduction. Q6W5P4. CHO-NPSR cells, cAMP TR-FRET, antagonist mode. Potency, µM (series often up to 38.3 µM), hits mostly inhibitors. hit rate 1% among 220,000. AID 1461, 2008; note: nearly all actives have a fitted effect of over 50% in size
Target sequence (Q6W5P4 whole entry, looked up): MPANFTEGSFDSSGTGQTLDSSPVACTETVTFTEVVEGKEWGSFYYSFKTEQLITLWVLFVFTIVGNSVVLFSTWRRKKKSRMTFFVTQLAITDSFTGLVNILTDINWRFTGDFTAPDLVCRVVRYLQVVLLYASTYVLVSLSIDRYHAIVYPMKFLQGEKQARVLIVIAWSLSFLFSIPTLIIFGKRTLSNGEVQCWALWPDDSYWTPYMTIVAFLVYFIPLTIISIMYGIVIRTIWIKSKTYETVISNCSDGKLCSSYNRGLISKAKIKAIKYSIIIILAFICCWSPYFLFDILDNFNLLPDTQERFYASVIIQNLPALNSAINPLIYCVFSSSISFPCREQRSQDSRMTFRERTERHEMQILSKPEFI
RORgamma inh: qHTS for inhibitors of ROR gamma transcriptional activity; Drosophila S2 Gal4-RORgamma UAS-luciferase reporter, 20 h; Potency, µM (highest dose often 53.6 µM), most hits filed as inhibitors; Nuclear receptor ROR-gamma (Mus musculus), P51450; hit rate 5.4% among 310,000; note: nearly all actives have a fitted effect of over 60% in size
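Using a luciferase readout, inhibitors were identified by reduced reporter activity in Drosophila cells coexpressing a copper-inducible Gal4–ROR gamma fusion and UAS-driven Photinus luciferase, incubated 20 hr after 700 uM copper sulfate.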
Gal4-VP16 FLuc: VP16 counterscreen qHTS for inhibitors of ROR gamma transcriptional activity; Drosophila S2 Gal4-VP16 UAS-luciferase, luminescence, 20 h; Potency, µM (highest dose often 53.6 µM), actives largely listed as inhibitors; hit rate 3.5% among 310,000; AID 2546, 2010;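 note: Gal4-VP16 expression switched on by copper sulfate through the metallothionein promoter; nearly all actives have a fitted effect of over 50% in size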
B2AR arrestin: qHTS assay of beta-arrestin-biased ligands of beta2-adrenergic receptor. Potency, µM (titrated, usually from 46.1 µM), most hits filed as activators. AID 492947, 2010. hit rate 0.02% among 330,000. beta-arrestin recruitment to beta2AR, cell-based reporter; note: nearly all actives have a fitted effect of over 65% in size
A number is an active result; – = inactive; ? = inconclusive; · = not tested or not shown; [ ] = remark or other dose. Calls come from the whole dose curve; as a rule, active = well fitted curve in the direction sought with a large enough effect; inconclusive = small, poorly fitted or top-dose-only effect, or another doubt; inactive = no such curve, though single readings can be large; an effect the other way counts as inactive or inconclusive.

SMILES	NPSR antag	RORgamma inh	Gal4-VP16 FLuc	B2AR arrestin
O=[N+]([O-])c1ccc(CCO)cc1	·	–	–	·
Cc1[nH]c2ccccc2c1CCN(Cc1cccnc1)C(=S)Nc1cccc(F)c1	–	–	–	–
CCOc1cc(N2CCOCC2)c(OCC)cc1NC(=O)c1ccc(OC)cc1	–	–	–	–
Cc1ccc(SCCNC(=S)Nc2ccc(C)c(C)c2)cc1	–	4.5µM	8.9µM	–
Cc1cc(/C=c2/sc3nc4ccccc4n3c2=O)c(C)n1-c1ccccn1	?	0.1µM	0.251µM	–
O=Nc1ccc(NO)cc1	·	–	–	·
COc1ccc(-n2c(=S)[nH]c3cc(C(=O)N(C)Cc4ccccc4)ccc3c2=O)cc1	·	7.94µM	?	–
Cc1cc(OCC(=O)NNC(=S)NC(=O)c2ccc(Br)o2)ccc1Cl	·	7.94µM	–	–
O=C(c1cnccn1)N1CCC2(CC1)CN(Cc1cc(C(F)(F)F)cc(C(F)(F)F)c1)C2	·	–	–	·
CC(=O)Nc1ccc(NC(=O)C(C)OC(=O)c2ccccc2NS(=O)(=O)c2cccs2)cc1 (centres undefined)	–	–	–	–
OCC#Cc1ncc(C(F)(F)F)cc1Cl	–	?	12.6µM	–
CNC(=S)N/N=C/c1cn(CCOc2ccccc2OC)c2ccccc12	–	0.89µM	1µM	–
O=C(COC(=O)C1CCCCC1C(=O)N1CCc2ccccc21)NCc1ccco1 (centres undefined)	–[7.67 µM]	–[10 µM]	–	–
CCCOc1ccc(C(=O)NCCC(=O)NCCCC(=O)O)cc1	–	–	–	–
C[C@H](CO)N1C[C@H](C)[C@@H](CN(C)CC2CCCCC2)Oc2c(NC(=O)Cc3ccccc3)cccc2C1=O	·	·	·	–
COc1ccc(-c2cccc(C3CC=CC4C3C(=O)N(Cc3ccccc3)C4c3ccc(OC)c(Cl)c3)c2)cc1 (centres undefined)	10µM	–	?	–
CCOC(=O)C1(CCc2ccccc2)CCN(Cc2ccc(OC)cc2)CC1	–	–	–	–
N#Cc1ccc(CN2CC3(CCN(C(=O)c4ccco4)CC3)C2)cc1	·	–	–	·
Cc1csc(NC(=O)c2ccc(C(=O)Nc3nc(C)cs3)cc2)n1	–	–	–	–
C=CCNC(=O)/C(C#N)=C/c1cc(Br)ccc1OC	–	12.6µM	?	–
CCc1ccc(OCc2ccc(C(=O)O)o2)cc1	·	7.08µM	?	–
CCN(CC(=O)Nc1ccc2c(c1)OCCO2)C(=O)CSCC(=O)Nc1ccc(C)cc1	·	·	·	–
O=C(NC1=NCCS1)c1cccc2ccccc12	–	11µM	–[10 µM]	–
COc1ccc(Oc2cn[nH]c2-c2ccc(O)cc2O)cc1	–	?	–	–
COc1ccc(C2(c3ccc(OC(C)=O)cc3OC(C)=O)CC(c3ccccc3)NC(=S)N2)cc1 (centres undefined)	–	–	–	–
SMILES	NPSR antag	RORgamma inh	Gal4-VP16 FLuc	B2AR arrestin
Cc1cc(C)nc(Nc2nc(C)c3cc4c(cc3n2)OCO4)n1	–	7.1µM	7.1µM	–
CC(=O)Nc1ccc(S(=O)(=O)N2C(C)CCCC2C)cc1 (centres undefined)	·	–	–	–
O=C(COc1ccccc1F)N1N=C(c2cccs2)CC1c1ccco1 (centres undefined)	·	·	·	–
CCNS(=O)(=O)c1ccc(NC(=S)NCc2ccco2)cc1	–	–	–	–
Cc1ccc(-c2ccc(/C=N\NC(=O)C3C(=O)NCC3c3ccccc3)o2)cc1Cl (centres undefined)	–	?	20µM	–
COc1cccc(CNC(=S)Nc2cccc(Cl)c2C)c1	·	5µM	3.5µM	–
CNC(=S)N/N=C/c1cn(CCOc2cccc(OC)c2)c2ccccc12	–	1µM	5µM	–
O=C(N/N=C1\CC2CC=CC12)c1ccc(Br)cc1 (centres undefined)	–	11µM	–	–
Cc1ccc(Cl)cc1NC(=S)Nn1cnnc1	·	13µM	?	–
COC(=O)N/N=C/c1cc(Br)ccc1O	–	7.1µM	?	–
Cc1c(C(=O)OC/C(O)=C(\C#N)c2nc3ccccc3[nH]2)oc2ccccc12	–	?	?	–
Cc1cccc(NC(=S)NNC(=O)COc2ccc(Cl)cc2Cl)c1	–	4.47µM	2.82µM	–
O=C(NNC(=O)c1cccs1)c1ccccc1	–	–	–	–
O=C1CCC(=O)N1CCC(c1ccc(F)cc1)c1ccco1 (centres undefined)	–	–	–	–
Cc1ccc(/C=C/C(=O)NC2=NCCS2)cc1	–	11.2µM	?	–
